Experimental data taken from PubChem BioAssay (Tox21).
Where “and” joins values, the source holds several entries; their conditions need not be identical. Equal entries are not always repeated. Inconclusive results are not listed. Entries that show only a call come without a potency. Some structures have more than one record in an assay (separate samples or runs), and their calls can disagree. Calls of active or inactive are those of the source. Unless noted, calls come from the whole dose curve; as a rule, active = well fitted curve in the direction sought with a large enough effect in the repeat runs; inconclusive = weak or mixed curves; inactive = no such curve, though single readings can be large; an effect the other way counts as inactive or inconclusive.

Assays:
[1] = qHTS assay to identify small molecule agonists of the peroxisome proliferator-activated receptor delta (PPARd) signaling pathway - cell viability counter screen (AID 743211); conditions: PPARd-bla HEK293H viability, CellTiter-Glo luminescence, 17 h; series mostly up to 62.6 µM; note: nearly all actives have a fitted effect of over 55% in size; note: potency is the fitted concentration of half-maximal effect
Method in brief: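 Luminescent ATP viability assay (CellTiter-Glo, 30 min RT) in UAS-bla HEK293H cells carrying the PPAR delta reporter construct, 3000 cells/well, after a 17 h compound treatment at 37 C.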

[2] = molecular target: Peroxisome proliferator-activated receptor delta (Homo sapiens) (UniProt Q03181); experiment: qHTS assay to identify small molecule agonists of the peroxisome proliferator-activated receptor delta (PPARd) signaling pathway (AID 743212; calls by dose curve); conditions: HEK293H PPARd-UAS-bla, beta-lactamase FRET ratio, 17 h; series mostly up to 62.6 µM
Chain of Peroxisome proliferator-activated receptor delta (Homo sapiens) (Q03181 whole entry, looked up): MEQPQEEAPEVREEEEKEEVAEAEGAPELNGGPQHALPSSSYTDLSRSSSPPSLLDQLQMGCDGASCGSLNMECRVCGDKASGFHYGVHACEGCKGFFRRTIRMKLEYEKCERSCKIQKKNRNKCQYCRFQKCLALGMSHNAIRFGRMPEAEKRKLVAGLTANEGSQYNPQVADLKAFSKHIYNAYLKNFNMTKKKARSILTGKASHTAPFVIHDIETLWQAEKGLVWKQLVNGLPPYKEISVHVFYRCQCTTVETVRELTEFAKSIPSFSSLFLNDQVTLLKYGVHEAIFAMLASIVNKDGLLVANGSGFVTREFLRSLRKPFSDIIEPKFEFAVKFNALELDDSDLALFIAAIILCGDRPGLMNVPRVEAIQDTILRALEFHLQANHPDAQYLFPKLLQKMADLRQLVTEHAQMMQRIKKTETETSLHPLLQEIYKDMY
Method in brief: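 Cells expressing a UAS-driven beta-lactamase reporter (PPARd-bla HEK293H) were given test compounds after a 5 h settle and kept at 37 C. Reporter activity was then measured as FRET fluorescence using LiveBLAzer B/G substrate.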

[3] = qHTS assay to identify small molecule antagonists of the peroxisome proliferator-activated receptor delta (PPARd) signaling pathway - cell viability counter screen (AID 743213); conditions: PPARd-bla HEK293H viability, CellTiter-Glo luminescence, 17 h; series mostly up to 62 µM; note: nearly all actives have a fitted effect of over 50% in size; note: potency is the fitted concentration of half-maximal effect
Method in brief: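 PPARd-bla HEK293H cells were treated with compounds plus agonist L165041 (300 nM final) for 17 h at 37 C. Viability was then read in the same wells by CellTiter-Glo luminescence after 30 min at room temperature.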

[4] = molecular target: Peroxisome proliferator-activated receptor delta (Homo sapiens) (UniProt Q03181); experiment: qHTS assay to identify small molecule antagonists of the peroxisome proliferator-activated receptor delta (PPARd) signaling pathway (AID 743215; active = well fitted inhibition curve with a large enough effect in the signal ratio in the repeat runs, not every such curve was filed as active; the % refers to the signal ratio;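 note: cells stimulated with agonist L165041 at 300 nM final during compound exposure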; note: potency is the fitted concentration of half-maximal effect); conditions: HEK293H PPARd-UAS-bla, beta-lactamase FRET ratio, antagonist, 17 h; series mostly up to 62 µM
Method in brief: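 Cells: HEK293H with a UAS-driven beta-lactamase reporter responsive to PPARd. Compounds were co-added with L165041 (300 nM, final) and incubated 17 h at 37 C before a 2 h room-temperature FRET substrate step and fluorescence reading.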

[5] = molecular target: Bile acid receptor (Homo sapiens) (UniProt Q96RI1); experiment: qHTS assay to identify small molecule antagonists of the farnesoid-X-receptor (FXR) signaling pathway (AID 743217; active = well fitted inhibition curve with a large enough effect in the signal ratio in the repeat runs, not every such curve was filed as active; the % refers to the signal ratio; note: potency is the fitted concentration of half-maximal effect); conditions: HEK293T FXR-UAS-bla, beta-lactamase ratio, CDCA-stimulated, 16 h; series mostly up to 62.6 µM
Chain of Bile acid receptor (Homo sapiens) (Q96RI1 whole entry, looked up): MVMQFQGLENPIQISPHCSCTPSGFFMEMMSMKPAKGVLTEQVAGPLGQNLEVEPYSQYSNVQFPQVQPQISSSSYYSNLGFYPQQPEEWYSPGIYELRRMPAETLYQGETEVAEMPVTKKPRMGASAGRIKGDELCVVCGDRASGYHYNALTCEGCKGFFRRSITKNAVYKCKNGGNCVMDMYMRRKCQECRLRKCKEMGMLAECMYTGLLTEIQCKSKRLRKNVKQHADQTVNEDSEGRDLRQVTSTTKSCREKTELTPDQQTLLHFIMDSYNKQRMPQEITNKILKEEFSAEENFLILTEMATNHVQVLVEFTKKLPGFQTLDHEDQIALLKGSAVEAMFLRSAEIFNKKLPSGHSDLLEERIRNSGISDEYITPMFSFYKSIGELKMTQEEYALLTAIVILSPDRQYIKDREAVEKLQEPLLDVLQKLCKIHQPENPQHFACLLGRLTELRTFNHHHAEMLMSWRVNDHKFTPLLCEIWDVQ
Method in brief: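 Cells carrying a UAS-driven beta-lactamase reporter (GeneBLAzer FXR-UAS-bla HEK 293T) were plated and rested 5 h at 37 °C. Compounds in DMSO were added alongside chenodeoxycholic acid agonist at 50 uM final and left 16 h at 37 °C before FRET substrate readout.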

[6] = qHTS assay to identify small molecule agonists of the farnesoid-X-receptor (FXR) signaling pathway - cell viability counter screen (AID 743218); conditions: FXR-bla HEK293T viability, CellTiter-Glo luminescence, 16 h; series mostly up to 62.6 µM; note: nearly all actives have a fitted effect of over 45% in size; note: potency is the fitted concentration of half-maximal effect
Method in brief: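 Cells were seeded, left 5 h at 37 C and 5% CO2, then dosed with compound in DMSO for 16 h. After the beta-lactamase FRET read, CellTiter-Glo was added and luminescence measured 30 min later.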

[7] = molecular target: Bile acid receptor (Homo sapiens) (UniProt Q96RI1); experiment: qHTS assay to identify small molecule agonists of the farnesoid-X-receptor (FXR) signaling pathway (AID 743220; active = well fitted activation curve with a large enough effect in the signal ratio in the repeat runs, not every such curve was filed as active; the % refers to the signal ratio); conditions: HEK293T FXR-UAS-bla, beta-lactamase FRET ratio, 16 h; series mostly up to 62.6 µM
Method in brief: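 FXR-UAS-bla HEK 293T cells carrying a UAS-driven beta-lactamase reporter were plated for 5 h at 37C/5% CO2, then exposed to DMSO-dissolved Tox21 10K compounds for 16 h at 37C. A LiveBLAzer B/G FRET substrate was loaded for 2 h at room temperature before fluorescence reading.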

[8] = qHTS assay to identify small molecule antagonists of the farnesoid-X-receptor (FXR) signaling pathway - cell viability counter screen (AID 743221; active = well fitted cell-killing curve with a large enough effect in the repeat runs, not every such curve was filed as active; note: nearly all actives have a fitted effect of over 50% in size); conditions: FXR-bla HEK293T viability, CellTiter-Glo luminescence, 16 h; series mostly up to 62.6 µM
Method in brief: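 In GeneBLAzer FXR-UAS-bla HEK 293T cells stimulated with 50 uM chenodeoxycholic acid (final), compounds acted for 16 h at 37 C. Viability was assessed afterwards by CellTiter-Glo luminescence.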

[9] = molecular target: Vitamin D3 receptor (Homo sapiens) (UniProt P11473); experiment: qHTS assay to identify small molecule agonists of the vitamin D receptor (VDR) signaling pathway (AID 743222; calls by dose curve); conditions: HEK293T VDR-UAS-bla, beta-lactamase FRET ratio, 16 h; series mostly up to 63.5 µM
Chain of Vitamin D3 receptor (Homo sapiens) (P11473 whole entry, looked up): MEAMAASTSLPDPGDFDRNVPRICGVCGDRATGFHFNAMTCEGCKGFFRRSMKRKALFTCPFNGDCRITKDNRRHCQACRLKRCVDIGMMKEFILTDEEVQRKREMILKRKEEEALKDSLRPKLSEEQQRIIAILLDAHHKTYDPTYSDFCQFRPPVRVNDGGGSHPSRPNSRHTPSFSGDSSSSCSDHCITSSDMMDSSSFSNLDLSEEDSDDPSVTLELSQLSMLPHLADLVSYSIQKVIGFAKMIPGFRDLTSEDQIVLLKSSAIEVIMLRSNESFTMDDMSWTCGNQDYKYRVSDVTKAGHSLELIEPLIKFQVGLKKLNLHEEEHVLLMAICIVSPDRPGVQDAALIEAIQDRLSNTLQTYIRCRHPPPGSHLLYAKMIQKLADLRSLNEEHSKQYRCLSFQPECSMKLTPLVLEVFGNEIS
Method in brief: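 Cells carrying a VDR-driven beta-lactamase reporter are seeded at 2,000 per well and rested 4 h. Compounds in DMSO are added for 16 h at 37C, and FRET substrate fluorescence is measured after 2 h at room temperature.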

[10] = molecular target: Vitamin D3 receptor (Homo sapiens) (UniProt P11473); experiment: qHTS assay to identify small molecule antagonists of the vitamin D receptor (VDR) signaling pathway (AID 743223; active = well fitted inhibition curve with a large enough effect in the signal ratio in the repeat runs, not every such curve was filed as active; the % refers to the signal ratio; note: potency is the fitted concentration of half-maximal effect); conditions: VDR-UAS-bla HEK293T, beta-lactamase FRET ratio, 16 h; series mostly up to 61 µM
Method in brief: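 Agonist 1alpha,25-dihydroxyvitamin D3 (3 nM in well) was added with each compound to VDR-bla cells preincubated 4 h. Cells stood 16 h at 37C, then FRET substrate 2 h at room temperature; fluorescence intensity recorded.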

Row | SMILES | Potency [1] | Potency [2] | Potency [3] | Potency [4] | Potency [5] | Potency [6] | Potency [7] | Potency [8] | outcome [9] | Potency [10]
1 | O=NN(c1ccccc1)c1ccccc1 | inactive | inactive | inactive | inactive | inactive | inactive | inactive | inactive |  | 
2 | CN(C)P(=O)(N(C)C)N(C)C | inactive | inactive | inactive | inactive | inactive | inactive | inactive | inactive | inactive | inactive
3 | CCOP(=S)(OCC)OP(=S)(OCC)OCC | inactive | inactive | inactive | inactive |  | inactive | inactive | inactive |  | 
4 | CCNCC | inactive | inactive | inactive | inactive |  | inactive |  | inactive | inactive | 
5 | CC(O)CN(CC(C)O)CC(C)O (configuration not stated) | inactive | inactive | inactive | inactive | inactive | inactive | inactive | inactive |  | 
6 | N#Cc1cccnc1 | inactive | inactive | inactive | inactive | inactive | inactive | inactive | inactive | inactive | inactive
7 | Oc1ccc(Cl)cc1Cc1ccccc1 | 54.9 µM (active) | inactive | 44.2 µM (active) and inactive | inactive |  | 60.5 µM (active) and inactive |  | inactive |  | 
8 | COC(=O)Nc1nc2ccccc2[nH]1 | inactive | inactive | inactive | inactive |  | inactive |  | inactive | inactive | 
9 | CCNc1nc(Cl)nc(NC(C)(C)C#N)n1 | inactive | inactive | inactive | inactive |  | inactive |  | inactive |  | 
10 | CC1(C)C(C(=O)OC(C#N)c2cccc(Oc3ccccc3)c2)C1(C)C (configuration not stated) | inactive | inactive | inactive | inactive |  | inactive | inactive | inactive | inactive | inactive
11 | N#CCCCCC#N | inactive | inactive | inactive | inactive | inactive | inactive | inactive | inactive | inactive | inactive
12 | ClC(Cl)(Cl)c1ccccc1 | inactive | inactive | inactive | inactive | inactive | inactive | inactive | inactive | inactive | inactive
13 | O=P(OCCCl)(OCCCl)OCCCl | inactive | inactive | inactive | inactive | inactive | inactive | inactive | inactive | inactive | inactive
14 | O=C1CCCO1 | inactive | inactive | inactive | inactive | inactive | inactive | inactive | inactive | inactive | inactive
15 | CC(C)=CC1C(C(=O)OCc2cccc(Oc3ccccc3)c2)C1(C)C (configuration not stated) | inactive | inactive | inactive | inactive | inactive | inactive | inactive | inactive | inactive | inactive
16 | CCN(CC)C(=O)C(C)Oc1cccc2ccccc12 (configuration not stated) | inactive | inactive | inactive | inactive | inactive | inactive | inactive | inactive |  | 
17 | ClC(Cl)=C(Cl)C(Cl)=C(Cl)Cl | inactive | inactive | inactive | inactive |  | inactive |  | inactive |  | 
18 | CCCCOCC1CO1 (configuration not stated) | inactive | inactive | inactive | inactive | inactive | inactive | inactive | inactive | inactive | inactive
19 | C=C(C)C#N | inactive | inactive | inactive | inactive | inactive | inactive | inactive | inactive | inactive | inactive
20 | CC1CC(=O)O1 (configuration not stated) | inactive | inactive | inactive | inactive | inactive | inactive | inactive | inactive | inactive | inactive
21 | CNC(=S)S | inactive | inactive | inactive | inactive |  | inactive |  | inactive | inactive | inactive
22 | c1ccc2c(c1)Nc1ccccc1S2 | inactive | inactive | inactive | inactive |  | inactive |  | inactive |  | 
23 | CCCCSP(=O)(SCCCC)SCCCC | inactive | inactive | inactive | inactive | inactive | inactive | inactive | inactive | inactive | inactive
24 | C[N+](C)(C)CC(=O)[O-] | inactive | inactive | inactive | inactive |  | inactive |  | inactive |  | 
25 | N#CC(c1ccccc1)c1ccccc1 | inactive | inactive | inactive | inactive | inactive | inactive | inactive | inactive | inactive | inactive

Row | SMILES | Potency [1] | Potency [2] | Potency [3] | Potency [4] | Potency [5] | Potency [6] | Potency [7] | Potency [8] | outcome [9] | Potency [10]
26 | CCCCC(C#N)(Cn1cncn1)c1ccc(Cl)cc1 (configuration not stated) | inactive | inactive | inactive | inactive |  | inactive |  | inactive |  | 
27 | CC1=C(C(=O)Nc2ccccc2)SCCO1 | inactive | inactive | inactive | inactive | inactive | inactive | inactive | inactive | inactive | inactive
28 | ClC(Cl)(Cl)Br | inactive | inactive | inactive | inactive | inactive | inactive | inactive | inactive | inactive | inactive
29 | OCCOCCO | inactive | inactive | inactive | inactive | inactive | inactive | inactive | inactive | inactive | inactive
30 | C[C@]12CC[C@H]3[C@@H](CCC4=CC(=O)CC[C@@H]43)[C@@H]1CC[C@@H]2O | inactive | inactive | inactive | inactive | inactive | inactive | inactive | inactive | inactive | inactive
31 | O=C1Nc2ccc(Cl)cc2C(c2ccccc2)=NC1O (configuration not stated) | inactive | inactive | inactive | inactive | inactive | inactive | inactive | inactive | inactive | inactive
32 | CC[n+]1c(-c2ccccc2)c2cc(N)ccc2c2ccc(N)cc21 | 24.4 µM (active) | inactive | inactive | 24.4 µM (active) and 23.7 µM (active) | 7.73 µM (active) and 5.31 µM (active) | 614 nM (active) |  | inactive | inactive | 12 µM (active)
33 | Nc1ncn[nH]1 | inactive | inactive | inactive | inactive | inactive | inactive | inactive | inactive |  | 
34 | Oc1ccc(Cl)cc1Cl | inactive | inactive | inactive | inactive | inactive | inactive | inactive | inactive | inactive | inactive
35 | CCOC(=O)c1ccccc1N | inactive | inactive | inactive | inactive | inactive | inactive | inactive | inactive | inactive | inactive
36 | CCCCOC(=O)COC(=O)c1ccccc1C(=O)OCCCC | inactive | inactive | inactive | inactive |  | inactive |  | inactive |  | 
37 | CN(C)c1nc(=O)n(C2CCCCC2)c(=O)n1C | inactive | inactive | inactive | inactive | inactive | inactive | inactive | inactive | inactive | inactive
38 | Clc1cccc(C(Cl)(Cl)Cl)n1 | inactive |  | inactive |  | inactive | inactive | inactive | inactive |  | 
39 | N#Cc1nn(-c2c(Cl)cc(C(F)(F)F)cc2Cl)c(N)c1S(=O)C(F)(F)F (configuration not stated) | 22 µM (active) and inactive | inactive |  |  |  | inactive | inactive | inactive | inactive | inactive
40 | Cc1ccc([N+](=O)[O-])cc1 | inactive | inactive | inactive | inactive |  | inactive |  | inactive | inactive | inactive
41 | C[N+](C)(C)CC(=O)O | inactive | inactive | inactive | inactive |  |  |  | inactive |  | 
42 | CCCCCCCCCCCCCl | inactive | inactive | inactive | inactive |  | inactive |  | inactive | inactive | inactive
43 | Brc1ccc(Br)cc1 | inactive | inactive |  | inactive | inactive | inactive | inactive | inactive | inactive | inactive
44 | CC(C)(C#N)N=NC(C)(C)C#N | inactive | inactive | inactive | inactive |  | inactive |  | inactive | inactive | inactive
45 | COP(=O)(NC(C)=O)SC (configuration not stated) | inactive | inactive | inactive | inactive |  | inactive |  | inactive | inactive | inactive
46 | CCOS(=O)(=O)OCC | inactive | inactive | inactive | inactive |  | inactive |  | inactive | inactive | inactive
47 | c1ccc(C2CO2)cc1 (configuration not stated) | inactive | inactive | inactive | inactive |  | inactive |  | inactive | inactive | inactive
48 | O=NN1CCOCC1 | inactive | inactive | inactive | inactive |  | inactive |  | inactive | inactive | inactive
49 | COP(=S)(OC)Oc1ccc(Sc2ccc(OP(=S)(OC)OC)cc2)cc1 | inactive | inactive | inactive | inactive |  | inactive |  | inactive | inactive | inactive
